Results as given in the supplement of paper PMC12067093, “Discovery and optimisation of a covalent ligand for TRIM25 and its application to targeted protein ubiquitination” (Chemical Science, 2025).
Of roughly 21,000 targets only a part is listed; those with the largest changes were picked by preference.

These targets were tested with Cc1cc(ccc1-c1ccccc1)C(=O)N1CCCN(CC1)C(=O)CCl [compound 10] (assay: probe-labelled cysteine peptide fold change vs DMSO (competition) (log2 fold change); higher = less target engagement (more negative = stronger competition)). Settings: 10 µM; THP-1; incubation time: 4 h.
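Also: competitive profiling in live THP-1 cells: cysteine peptides tagged with an iodoacetamide desthiobiotin (IA-DTB) probe, intensity after compound treatment relative to DMSO-treated cells.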

**Q.** For “P4HB_P07237_53_YLLVEFYAPWCGHCK (UniProt P07237)”, which “probe-labelled cysteine peptide fold change” value is on record?
**A.** -1.15

**Q.** With “NOP2_P46087_463_VLLDAPCSGTGVISK (UniProt P46087)” as the target, how does the “probe-labelled cysteine peptide fold change” value read?
**A.** -0.0187

**Q.** “NUBP1_P53384_8_MEEVPHDCPGADSAQAGR (UniProt P53384)” was tested. Which “probe-labelled cysteine peptide fold change” value did it give?
**A.** 1.37

**Q.** With “NIPSNAP3A_Q9UFN0_135_QESEITYLVPWCK (UniProt Q9UFN0)” as the target, how does the “probe-labelled cysteine peptide fold change” value read?
**A.** 0.151

**Q.** Which “probe-labelled cysteine peptide fold change” value does the source give for “NOMO3_P69849_565_ISIMHEDWCWK<|>NOMO1_Q15155_565_ISIMHEDWCWK<|>NOMO2_Q5JPE7_565_ISIMHEDWCWK (UniProt Q5JPE7+Q15155+P69849)” here?
**A.** 0.0786

**Q.** For “NFX1_Q12986_295_STCDSENLAVINK (UniProt Q12986)”, which “probe-labelled cysteine peptide fold change” value is on record?
**A.** 0.0638

**Q.** With “NRAS_P01111_51_KQVVIDGETCLLDILDTAGQEEYSAMRDQYMR<|>HRAS_P01112_51_KQVVIDGETCLLDILDTAGQEEYSAMRDQYMR (UniProt P01112+P01111)” as the target, how does the “probe-labelled cysteine peptide fold change” value read?
**A.** -0.209

**Q.** “NSDHL_Q15738_86_FFLGDLCSR (UniProt Q15738)” was tested. Which “probe-labelled cysteine peptide fold change” value did it give?
**A.** -0.104

**Q.** Which “probe-labelled cysteine peptide fold change” value does the source give for “NT5DC1_Q5TFE4_139_YYFYDNYFDLPGALLCAR (UniProt Q5TFE4)” here?
**A.** 1.21

**Q.** “NUMA1_Q14980_961_QFCSTQAALQAMER (UniProt Q14980)” was tested. Which “probe-labelled cysteine peptide fold change” value did it give?
**A.** -0.0783

**Q.** Which “probe-labelled cysteine peptide fold change” value does the source give for “NOL9_Q5SY16_637_TVNCLLVGAIAIPHCVLK (UniProt Q5SY16)” here?
**A.** -0.0765

**Q.** With “PAK2_Q13177_352_ECLQALEFLHANQVIHR (UniProt Q13177)” as the target, how does the “probe-labelled cysteine peptide fold change” value read?
**A.** 0.441

**Q.** With “P4HB_P07237_397_KNVFVEFYAPWCGHCK (UniProt P07237)” as the target, how does the “probe-labelled cysteine peptide fold change” value read?
**A.** -0.644

**Q.** For MYO6_Q9UM54_321_MCTAMK (UniProt Q9UM54), which “probe-labelled cysteine peptide fold change” value is on record?
**A.** 0.00117

**Q.** Which “probe-labelled cysteine peptide fold change” value does the source give for “PARP14_Q460N5_509_VTQHLCLK (UniProt Q460N5)” here?
**A.** 0.0914

**Q.** For “NT5C3B_Q969T7_73_IISEECR (UniProt Q969T7)”, which “probe-labelled cysteine peptide fold change” value is on record?
**A.** -0.00671

**Q.** “NUP205_Q92621_698_CEEYPLTR (UniProt Q92621)” was tested. Which “probe-labelled cysteine peptide fold change” value did it give?
**A.** 0.0608

**Q.** For “PALD1_Q9ULE6_65_VAPVVITYNCK (UniProt Q9ULE6)”, which “probe-labelled cysteine peptide fold change” value is on record?
**A.** 0.106

**Q.** Which “probe-labelled cysteine peptide fold change” value does the source give for “MYO9B_Q13459_1876_ITTCVEMLIK (UniProt Q13459)” here?
**A.** 0.0944

**Q.** “PAICS_P22234_266_SESQCR (UniProt P22234)” was tested. Which “probe-labelled cysteine peptide fold change” value did it give?
**A.** 0.613

**Q.** Which “probe-labelled cysteine peptide fold change” value does the source give for “NOTCH2_Q04721_427_GADCTEDVDECAMANSNPCEHAGK (UniProt Q04721)” here?
**A.** 0.149

**Q.** With “PA2G4_Q9UQ80_85_GIAFPTSISVNNCVCHFSPLK (UniProt Q9UQ80)” as the target, how does the “probe-labelled cysteine peptide fold change” value read?
**A.** 0.203

**Q.** “OSTC_Q9NRP0_14_VPFLVLECPNLK (UniProt Q9NRP0)” was tested. Which “probe-labelled cysteine peptide fold change” value did it give?
**A.** 0.025

**Q.** How did the “probe-labelled cysteine peptide fold change” value turn out when “NR2F6_P10588_316_AIALFTPDACGLSDPAHVESLQEK (UniProt P10588)” was run?
**A.** -0.711

**Q.** “OAT_P04181_93_YFDFLSSYSAVNQGHCHPK (UniProt P04181)” was tested. Which “probe-labelled cysteine peptide fold change” value did it give?
**A.** 0.0237

**Q.** Which “probe-labelled cysteine peptide fold change” value does the source give for “P3H1_Q32P28_568_LDTPLYFSYSHLVCR (UniProt Q32P28)” here?
**A.** -0.35

**Q.** Which “probe-labelled cysteine peptide fold change” value does the source give for “PARK7_Q99497_53_DVVICPDASLEDAK (UniProt Q99497)” here?
**A.** -0.432

**Q.** With “P4HTM_Q9NXG6_156_PLLFEIPGFLTDEECR (UniProt Q9NXG6)” as the target, how does the “probe-labelled cysteine peptide fold change” value read?
**A.** 0.372

**Q.** For “MYO6_Q9UM54_790_RVNHWLTCSR (UniProt Q9UM54)”, which “probe-labelled cysteine peptide fold change” value is on record?
**A.** 0.104

**Q.** Which “probe-labelled cysteine peptide fold change” value does the source give for “PALD1_Q9ULE6_382_AITACAELHDLK (UniProt Q9ULE6)” here?
**A.** -0.02

**Q.** For “NFS1_Q9Y697_353_HHYPGCINLSFAYVEGESLLMALK (UniProt Q9Y697)”, which “probe-labelled cysteine peptide fold change” value is on record?
**A.** 0.466

**Q.** How did the “probe-labelled cysteine peptide fold change” value turn out when “NFKB1_P19838_61_YVCEGPSHGGLPGASSEK (UniProt P19838)” was run?
**A.** 0.0894

**Q.** How did the “probe-labelled cysteine peptide fold change” value turn out when “NACC2_Q96BF6_393_NTLANSCGTGIR<|>NACC1_Q96RE7_416_NTLANSCGTGIR (UniProt Q96RE7+Q96BF6)” was run?
**A.** -0.485

**Q.** How did the “probe-labelled cysteine peptide fold change” value turn out when “NECTIN2_Q92692_238_ADGVTVTCK (UniProt Q92692)” was run?
**A.** -0.148

Same assay, conditions: 50 µM; THP-1; incubation time: 4 h

**Q.** “P4HB_P07237_53_YLLVEFYAPWCGHCK (UniProt P07237)” was tested. Which “probe-labelled cysteine peptide fold change” value did it give?
**A.** -1.6

**Q.** How did the “probe-labelled cysteine peptide fold change” value turn out when “NOP2_P46087_463_VLLDAPCSGTGVISK (UniProt P46087)” was run?
**A.** 0.0458

**Q.** Which “probe-labelled cysteine peptide fold change” value does the source give for “NUBP1_P53384_8_MEEVPHDCPGADSAQAGR (UniProt P53384)” here?
**A.** 1.35

**Q.** Which “probe-labelled cysteine peptide fold change” value does the source give for “NIPSNAP3A_Q9UFN0_135_QESEITYLVPWCK (UniProt Q9UFN0)” here?
**A.** 0.389

**Q.** How did the “probe-labelled cysteine peptide fold change” value turn out when “NOMO3_P69849_565_ISIMHEDWCWK<|>NOMO1_Q15155_565_ISIMHEDWCWK<|>NOMO2_Q5JPE7_565_ISIMHEDWCWK (UniProt Q5JPE7+Q15155+P69849)” was run?
**A.** 0.28

**Q.** How did the “probe-labelled cysteine peptide fold change” value turn out when “NFX1_Q12986_295_STCDSENLAVINK (UniProt Q12986)” was run?
**A.** -0.0574

**Q.** With “NRAS_P01111_51_KQVVIDGETCLLDILDTAGQEEYSAMRDQYMR<|>HRAS_P01112_51_KQVVIDGETCLLDILDTAGQEEYSAMRDQYMR (UniProt P01112+P01111)” as the target, how does the “probe-labelled cysteine peptide fold change” value read?
**A.** -0.642

**Q.** With “NSDHL_Q15738_86_FFLGDLCSR (UniProt Q15738)” as the target, how does the “probe-labelled cysteine peptide fold change” value read?
**A.** 0.0788

**Q.** “NT5DC1_Q5TFE4_139_YYFYDNYFDLPGALLCAR (UniProt Q5TFE4)” was tested. Which “probe-labelled cysteine peptide fold change” value did it give?
**A.** 1.46

**Q.** How did the “probe-labelled cysteine peptide fold change” value turn out when “NUMA1_Q14980_961_QFCSTQAALQAMER (UniProt Q14980)” was run?
**A.** -1.25

**Q.** With “NOL9_Q5SY16_637_TVNCLLVGAIAIPHCVLK (UniProt Q5SY16)” as the target, how does the “probe-labelled cysteine peptide fold change” value read?
**A.** -0.381

**Q.** How did the “probe-labelled cysteine peptide fold change” value turn out when “PAK2_Q13177_352_ECLQALEFLHANQVIHR (UniProt Q13177)” was run?
**A.** 0.0289

**Q.** “P4HB_P07237_397_KNVFVEFYAPWCGHCK (UniProt P07237)” was tested. Which “probe-labelled cysteine peptide fold change” value did it give?
**A.** -2.76

**Q.** Which “probe-labelled cysteine peptide fold change” value does the source give for MYO6_Q9UM54_321_MCTAMK (UniProt Q9UM54) here?
**A.** -0.218

**Q.** For “PARP14_Q460N5_509_VTQHLCLK (UniProt Q460N5)”, which “probe-labelled cysteine peptide fold change” value is on record?
**A.** 0.48

**Q.** With “NT5C3B_Q969T7_73_IISEECR (UniProt Q969T7)” as the target, how does the “probe-labelled cysteine peptide fold change” value read?
**A.** 0.268

**Q.** For “NUP205_Q92621_698_CEEYPLTR (UniProt Q92621)”, which “probe-labelled cysteine peptide fold change” value is on record?
**A.** -0.00172

**Q.** How did the “probe-labelled cysteine peptide fold change” value turn out when “PALD1_Q9ULE6_65_VAPVVITYNCK (UniProt Q9ULE6)” was run?
**A.** -0.15

**Q.** How did the “probe-labelled cysteine peptide fold change” value turn out when “MYO9B_Q13459_1876_ITTCVEMLIK (UniProt Q13459)” was run?
**A.** -0.0605

**Q.** For “PAICS_P22234_266_SESQCR (UniProt P22234)”, which “probe-labelled cysteine peptide fold change” value is on record?
**A.** 1.39

**Q.** Which “probe-labelled cysteine peptide fold change” value does the source give for “NOTCH2_Q04721_427_GADCTEDVDECAMANSNPCEHAGK (UniProt Q04721)” here?
**A.** 0.115

**Q.** For “PA2G4_Q9UQ80_85_GIAFPTSISVNNCVCHFSPLK (UniProt Q9UQ80)”, which “probe-labelled cysteine peptide fold change” value is on record?
**A.** -0.024

**Q.** For “OSTC_Q9NRP0_14_VPFLVLECPNLK (UniProt Q9NRP0)”, which “probe-labelled cysteine peptide fold change” value is on record?
**A.** -0.0744

**Q.** “NR2F6_P10588_316_AIALFTPDACGLSDPAHVESLQEK (UniProt P10588)” was tested. Which “probe-labelled cysteine peptide fold change” value did it give?
**A.** -1.1

**Q.** How did the “probe-labelled cysteine peptide fold change” value turn out when “OAT_P04181_93_YFDFLSSYSAVNQGHCHPK (UniProt P04181)” was run?
**A.** 0.0378

**Q.** Which “probe-labelled cysteine peptide fold change” value does the source give for “P3H1_Q32P28_568_LDTPLYFSYSHLVCR (UniProt Q32P28)” here?
**A.** 0.386

**Q.** With “PARK7_Q99497_53_DVVICPDASLEDAK (UniProt Q99497)” as the target, how does the “probe-labelled cysteine peptide fold change” value read?
**A.** 0.291

**Q.** For “P4HTM_Q9NXG6_156_PLLFEIPGFLTDEECR (UniProt Q9NXG6)”, which “probe-labelled cysteine peptide fold change” value is on record?
**A.** 0.492

**Q.** How did the “probe-labelled cysteine peptide fold change” value turn out when “MYO6_Q9UM54_790_RVNHWLTCSR (UniProt Q9UM54)” was run?
**A.** 0.475

**Q.** “PALD1_Q9ULE6_382_AITACAELHDLK (UniProt Q9ULE6)” was tested. Which “probe-labelled cysteine peptide fold change” value did it give?
**A.** -0.092

**Q.** For “NFS1_Q9Y697_353_HHYPGCINLSFAYVEGESLLMALK (UniProt Q9Y697)”, which “probe-labelled cysteine peptide fold change” value is on record?
**A.** 0.42

**Q.** For “NFKB1_P19838_61_YVCEGPSHGGLPGASSEK (UniProt P19838)”, which “probe-labelled cysteine peptide fold change” value is on record?
**A.** -0.824

**Q.** How did the “probe-labelled cysteine peptide fold change” value turn out when “NACC2_Q96BF6_393_NTLANSCGTGIR<|>NACC1_Q96RE7_416_NTLANSCGTGIR (UniProt Q96RE7+Q96BF6)” was run?
**A.** 0.031

**Q.** Which “probe-labelled cysteine peptide fold change” value does the source give for “NECTIN2_Q92692_238_ADGVTVTCK (UniProt Q92692)” here?
**A.** -0.394
